A number with no mark means an inactive call. Results filed as inconclusive are left out. The list shows a part of the results. Active and inactive are the calls of the source. Calls follow the shape of the dose curve; as a rule, active = well fitted curve in the direction sought with a large enough effect; inconclusive = small, poorly fitted or top-dose-only effect, or another doubt; inactive = no such curve, though single readings can be large; an effect the other way counts as inactive or inconclusive.
Key:
[1] = target: Cytochrome P450 2C9 (Homo sapiens) (UniProt P11712); experiment: qHTS Assay for Inhibitors and Substrates of Cytochrome P450 2C9 (AID 883); also: nearly all actives have a fitted effect of over 60% in size; also: potency is read from the fitted curve at half-maximal effect; as to activity change, negative = inhibition: % is scaled to controls: 0 for no effect and ±100 for the full control effect
Cytochrome P450 2C9 (Homo sapiens), sequence (P11712 whole entry, looked up): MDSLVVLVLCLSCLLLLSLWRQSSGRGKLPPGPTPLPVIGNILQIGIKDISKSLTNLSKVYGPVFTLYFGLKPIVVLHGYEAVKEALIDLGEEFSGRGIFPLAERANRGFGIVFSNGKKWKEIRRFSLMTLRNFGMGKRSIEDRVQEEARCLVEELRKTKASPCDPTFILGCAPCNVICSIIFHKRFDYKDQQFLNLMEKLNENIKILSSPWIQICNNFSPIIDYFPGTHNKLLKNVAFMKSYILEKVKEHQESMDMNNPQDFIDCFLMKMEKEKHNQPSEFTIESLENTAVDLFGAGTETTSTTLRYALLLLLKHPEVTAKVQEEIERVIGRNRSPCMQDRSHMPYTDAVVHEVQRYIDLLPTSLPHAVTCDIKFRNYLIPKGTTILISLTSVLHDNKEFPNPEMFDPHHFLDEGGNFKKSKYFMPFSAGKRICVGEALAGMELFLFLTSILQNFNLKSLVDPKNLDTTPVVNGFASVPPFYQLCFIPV
In short: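 A luminogenic readout tracked human CYP2C9 (10nM) converting deoxyluciferin (100uM, at KM) in 25mM KPO4 during 60 min at 37C with regenerated NADPH. Values normalized to 57uM sulphaphenazole as complete inhibition.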

[2] = target: Cytochrome P450 3A4 (Homo sapiens) (UniProt P08684); experiment: qHTS Assay for Inhibitors and Substrates of Cytochrome P450 3A4 (AID 884); also: nearly all actives have a fitted effect of over 50% in size; also: potency is read from the fitted curve at half-maximal effect; as to activity change, negative = inhibition: series mostly up to about 57 µM; % is scaled to controls: 0 for no effect and ±100 for the full control effect
Cytochrome P450 3A4 (Homo sapiens), sequence (P08684 whole entry, looked up): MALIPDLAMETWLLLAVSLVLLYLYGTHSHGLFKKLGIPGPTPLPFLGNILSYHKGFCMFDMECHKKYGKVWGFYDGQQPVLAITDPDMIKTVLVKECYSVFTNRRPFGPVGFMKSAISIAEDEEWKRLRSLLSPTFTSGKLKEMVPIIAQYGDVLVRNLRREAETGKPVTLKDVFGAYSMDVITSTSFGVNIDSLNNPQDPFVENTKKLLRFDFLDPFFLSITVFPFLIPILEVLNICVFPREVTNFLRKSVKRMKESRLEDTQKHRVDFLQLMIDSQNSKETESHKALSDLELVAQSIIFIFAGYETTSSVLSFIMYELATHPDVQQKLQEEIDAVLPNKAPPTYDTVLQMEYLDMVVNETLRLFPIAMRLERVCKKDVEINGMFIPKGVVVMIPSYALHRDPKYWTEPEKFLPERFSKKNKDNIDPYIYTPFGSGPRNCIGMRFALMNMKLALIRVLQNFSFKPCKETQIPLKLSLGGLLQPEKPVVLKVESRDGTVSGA
In short: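 Luminescent readout of luciferin produced by CYP3A4 (20 nM) dealkylation of Luciferin-PPXE, 25 uM (its KM). NADPH-driven reaction ran 60 min at RT after 10 min compound preincubation; data scaled to 57 uM ketoconazole as 100% inhibition.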

[3] = target: Cytochrome P450 2D6 (Homo sapiens) (UniProt P10635); experiment: qHTS Assay for Inhibitors and Substrates of Cytochrome P450 2D6 (AID 891); also: nearly all actives have a fitted effect of over 60% in size; also: potency is read from the fitted curve at half-maximal effect;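 as to activity change, negative = inhibition: luciferin methyl ether substrate demethylated by CYP2D6 with NADPH regeneration; % is scaled to controls: 0 for no effect and ±100 for the full control effect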
Cytochrome P450 2D6 (Homo sapiens), sequence (P10635 whole entry, looked up): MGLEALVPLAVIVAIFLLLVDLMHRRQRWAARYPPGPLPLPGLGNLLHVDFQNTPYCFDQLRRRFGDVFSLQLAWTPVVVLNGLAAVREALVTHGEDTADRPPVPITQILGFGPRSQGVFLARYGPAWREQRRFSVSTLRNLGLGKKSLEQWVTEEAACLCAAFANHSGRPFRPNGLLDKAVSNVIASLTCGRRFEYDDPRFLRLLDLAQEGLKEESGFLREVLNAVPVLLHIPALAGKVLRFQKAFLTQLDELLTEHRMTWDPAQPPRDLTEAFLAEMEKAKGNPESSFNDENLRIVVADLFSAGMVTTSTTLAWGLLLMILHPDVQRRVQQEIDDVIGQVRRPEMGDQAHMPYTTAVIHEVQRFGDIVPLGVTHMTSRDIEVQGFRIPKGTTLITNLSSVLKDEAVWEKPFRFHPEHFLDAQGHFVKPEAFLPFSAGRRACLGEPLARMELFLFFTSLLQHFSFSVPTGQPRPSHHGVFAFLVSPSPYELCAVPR
In short: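 Luminescent read-out of luciferin formed by 5 nM human CYP2D6 demethylating 30 uM Luciferin-ME EGE (Km level) over 60 min at room temperature after NADPH regeneration addition. Data normalized to full inhibition by 1.43 uM quinidine.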

[4] = target: Cytochrome P450 2C19 (Homo sapiens) (UniProt P33261); experiment: qHTS Assay for Inhibitors and Substrates of Cytochrome P450 2C19 (AID 899); also: nearly all actives have a fitted effect of over 60% in size; also: potency is read from the fitted curve at half-maximal effect; as to activity, negative = inhibition: % is scaled to controls: 0 for no effect and ±100 for the full control effect
Cytochrome P450 2C19 (Homo sapiens), sequence (P33261 whole entry, looked up): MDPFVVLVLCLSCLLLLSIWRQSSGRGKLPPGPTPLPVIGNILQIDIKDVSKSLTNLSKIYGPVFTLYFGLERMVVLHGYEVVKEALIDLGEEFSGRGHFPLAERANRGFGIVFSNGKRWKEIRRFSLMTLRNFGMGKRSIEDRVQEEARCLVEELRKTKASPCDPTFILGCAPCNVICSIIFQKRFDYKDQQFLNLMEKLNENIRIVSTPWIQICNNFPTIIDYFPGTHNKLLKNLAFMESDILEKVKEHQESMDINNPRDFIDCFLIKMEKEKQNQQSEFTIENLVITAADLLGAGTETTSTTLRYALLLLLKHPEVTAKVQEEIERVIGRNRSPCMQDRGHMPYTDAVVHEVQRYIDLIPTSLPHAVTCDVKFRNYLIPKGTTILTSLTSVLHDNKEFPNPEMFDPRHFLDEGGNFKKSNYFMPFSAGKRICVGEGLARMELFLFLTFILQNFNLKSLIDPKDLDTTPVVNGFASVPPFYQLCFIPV
In short: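 NADPH-dependent conversion of Luciferin-H EGE (10uM, at KM) by 5nM enzyme in 50mM KPO4, 60 min at 37C following 10 min compound preincubation. Stopped with luciferin detection buffer; luminescence read after 20 min.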

[5] = qHTS Assay for Identifying Gametocytocidal Compounds (AID 743244); also: potency is read from the fitted curve at half-maximal effect;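 as to max response: % is scaled to controls: 0 for no effect and ±100 for the full control effect; actives lower the fluorescent signal which means gametocytes are killed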; conditions: P. falciparum 3D7 stage III-V gametocytes, alamarBlue, 72 h; max response: active compounds read low
In short: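 Stage III-V P. falciparum 3D7 gametocytes, 20,000 per well, were exposed to compounds for 72 h at 37C, 5% CO2. AlamarBlue was then added for 24 h and viability was read as fluorescence at Ex 525/Em 598 nm.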

[6] = target: Guanine nucleotide-binding protein G(i) subunit alpha-1 (Homo sapiens) (UniProt P63096); experiment: qHTS Assay for Inhibitors of RGS12 GoLoco Motif Activity (Green Fluorophore) (AID 879);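 also: 0% = labeled peptide with Gαi1 and full inhibition = labeled peptide alone without protein; negative values mean loss of peptide binding seen as reduced polarization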
Guanine nucleotide-binding protein G(i) subunit alpha-1 (Homo sapiens), sequence (P63096 whole entry, looked up): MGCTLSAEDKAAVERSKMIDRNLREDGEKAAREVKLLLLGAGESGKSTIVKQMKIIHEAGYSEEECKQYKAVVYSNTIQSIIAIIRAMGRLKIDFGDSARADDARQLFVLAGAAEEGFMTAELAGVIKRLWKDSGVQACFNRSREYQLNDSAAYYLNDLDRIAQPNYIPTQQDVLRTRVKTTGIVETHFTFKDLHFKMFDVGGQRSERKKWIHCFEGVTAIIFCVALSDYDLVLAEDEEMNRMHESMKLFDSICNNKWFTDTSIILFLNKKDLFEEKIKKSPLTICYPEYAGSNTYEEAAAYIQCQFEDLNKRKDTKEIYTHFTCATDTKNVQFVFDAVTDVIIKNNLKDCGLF
In short: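 A drop in FITC polarization marked displacement of the FITC-tagged RGS12 GoLoco peptide (10 nM) from Gαi1 (50 nM). Compounds were incubated 10 min at room temperature in Tris pH 7.5 buffer containing 150 mM NaCl, 0.1 mM GDP and 0.05% NP40; unlabeled peptide titration served as control.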

[7] = target: Alpha-galactosidase (Coffea arabica) (UniProt Q42656); experiment: Counterscreen for Glucocerebrosidase Inhibitors: qHTS Assay for Coffee Bean alpha-Galactosidase at pH 4.5 (AID 957);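 also: series mostly up to about 77 µM; plate controls were enzyme alone for no effect and no enzyme for full effect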
Alpha-galactosidase (Coffea arabica), sequence (Q42656 whole entry, looked up): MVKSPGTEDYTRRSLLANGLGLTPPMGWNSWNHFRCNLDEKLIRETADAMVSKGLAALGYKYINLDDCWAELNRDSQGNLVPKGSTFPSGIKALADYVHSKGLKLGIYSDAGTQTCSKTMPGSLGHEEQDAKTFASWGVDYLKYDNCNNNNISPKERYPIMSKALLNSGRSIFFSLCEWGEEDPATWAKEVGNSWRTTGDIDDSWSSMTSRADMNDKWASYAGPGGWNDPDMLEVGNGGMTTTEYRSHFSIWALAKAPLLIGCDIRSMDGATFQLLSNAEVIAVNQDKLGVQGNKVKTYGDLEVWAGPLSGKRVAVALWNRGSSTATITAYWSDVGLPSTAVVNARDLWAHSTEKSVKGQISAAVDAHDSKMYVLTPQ
In short: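 Quantitative HTS of compounds (0.7 nM to 77 uM) against coffee bean alpha-galactosidase at pH 4.5, measuring 4-methylumbelliferone fluorescence released from 80 uM substrate.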

[8] = target: Alpha-galactosidase (Coffea arabica) (UniProt Q42656); experiment: Counterscreen for Glucocerebrosidase Inhibitors: qHTS Assay for Coffee Bean alpha-Galactosidase at pH 5.9 (AID 998);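 also: plate controls were uninhibited enzyme for no effect and no-enzyme basal signal for full effect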
In short: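 In 50 mM citric acid pH 5.9 with 0.005% Tween-20, coffee bean enzyme hydrolyses 80 uM 4-MU alpha-D-galactopyranoside over 20 min at RT. Activity is normalized to controls; AC50 comes from Hill-modelled concentration-response data.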

[9] = target: Bifunctional 3'-5' exonuclease/ATP-dependent helicase WRN (Homo sapiens) (UniProt Q14191); experiment: qHTS for Inhibitors of WRN Helicase: Confirmatory Assay for Cherry-picked Compounds. (AID 720497); also: series mostly up to about 57 µM; nearly all actives have a fitted effect of over 65% in size
Bifunctional 3'-5' exonuclease/ATP-dependent helicase WRN (Homo sapiens), sequence (Q14191 whole entry, looked up): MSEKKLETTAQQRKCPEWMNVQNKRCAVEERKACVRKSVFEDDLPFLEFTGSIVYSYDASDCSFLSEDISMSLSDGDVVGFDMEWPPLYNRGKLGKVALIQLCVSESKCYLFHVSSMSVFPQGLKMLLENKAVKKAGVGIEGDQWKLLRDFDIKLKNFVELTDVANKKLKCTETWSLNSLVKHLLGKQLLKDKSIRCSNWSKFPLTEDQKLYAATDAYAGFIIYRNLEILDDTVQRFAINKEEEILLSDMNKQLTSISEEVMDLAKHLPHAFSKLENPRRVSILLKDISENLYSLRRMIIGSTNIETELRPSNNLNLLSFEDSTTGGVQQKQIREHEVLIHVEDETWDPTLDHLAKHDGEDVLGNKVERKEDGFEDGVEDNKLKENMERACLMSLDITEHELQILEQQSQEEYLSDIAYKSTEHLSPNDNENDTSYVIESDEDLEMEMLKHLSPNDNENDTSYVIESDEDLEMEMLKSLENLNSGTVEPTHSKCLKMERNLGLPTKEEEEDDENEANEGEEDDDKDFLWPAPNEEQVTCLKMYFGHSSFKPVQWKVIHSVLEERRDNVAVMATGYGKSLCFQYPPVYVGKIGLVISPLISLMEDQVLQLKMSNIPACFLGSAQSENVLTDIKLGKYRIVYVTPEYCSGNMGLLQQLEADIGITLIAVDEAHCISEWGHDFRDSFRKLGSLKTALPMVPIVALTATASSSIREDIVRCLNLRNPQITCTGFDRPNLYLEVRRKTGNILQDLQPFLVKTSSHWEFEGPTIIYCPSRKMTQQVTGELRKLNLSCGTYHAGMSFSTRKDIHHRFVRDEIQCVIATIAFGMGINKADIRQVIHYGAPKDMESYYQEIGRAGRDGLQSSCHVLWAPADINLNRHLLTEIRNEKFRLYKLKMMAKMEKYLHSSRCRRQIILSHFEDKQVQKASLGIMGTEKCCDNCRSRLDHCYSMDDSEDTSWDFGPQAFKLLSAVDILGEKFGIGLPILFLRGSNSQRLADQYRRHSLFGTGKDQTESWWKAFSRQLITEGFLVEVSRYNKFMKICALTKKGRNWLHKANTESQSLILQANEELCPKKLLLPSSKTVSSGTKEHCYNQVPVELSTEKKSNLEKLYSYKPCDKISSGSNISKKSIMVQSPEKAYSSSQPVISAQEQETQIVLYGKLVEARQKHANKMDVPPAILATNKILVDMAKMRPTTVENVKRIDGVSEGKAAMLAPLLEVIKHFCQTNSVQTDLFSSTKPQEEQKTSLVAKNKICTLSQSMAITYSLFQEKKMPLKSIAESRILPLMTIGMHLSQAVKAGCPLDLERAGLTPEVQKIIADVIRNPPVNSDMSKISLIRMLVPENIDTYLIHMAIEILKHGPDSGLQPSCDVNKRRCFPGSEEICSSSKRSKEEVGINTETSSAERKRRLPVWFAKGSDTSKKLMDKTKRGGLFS
In short: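 Kinetic fluorescence helicase read-out (525 nm excitation, 598 nm emission) on a forked duplex substrate at 100 nM with 2 mM ATP. Enzyme: 20 nM WRN, exposed to compound for 15 min at room temperature. Responses normalized to buffer-only and positive-control wells.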

[10] = qHTS for Inhibitors of WRN Helicase: Thiazole Orange DNA Binding Counterscreen (AID 720499);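 also: drop in dye fluorescence marks compound binding to DNA; % is scaled to controls: 0 for no effect and ±100 for the full control effect; nearly all actives have a fitted effect of over 60% in size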
In short: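 Mixture of 100 nM thiazole orange and 50 nM unlabeled DNA exposed to compound 15 min at room temperature. Dye displacement monitored by 480/530 nm fluorescence, identifying nonspecific DNA binders.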

[11] = target: RecQ-like DNA helicase BLM (Homo sapiens) (UniProt P54132); experiment: qHTS for Inhibitors of WRN Helicase: BLM Helicase Counterscreen for WRN Inhibitors (AID 720503)
In short: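 Steps: compounds added to 1 nM BLM in pH 8.0 Tris buffer with 2 mM MgCl2; 15 min room-temperature incubation; substrates added (100 nM DNA, 2 mM ATP final); discontinuous kinetic fluorescence measurement, reads spaced 15 min.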

[12] = target: Cytochrome P450 3A4 (Homo sapiens) (UniProt P08684); experiment: qHTS Assay for Activators of Cytochrome P450 3A4 (AID 885); also: nearly all actives have a fitted effect of over 65% in size
In short: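 Using 20nM recombinant human CYP3A4 in potassium phosphate (200mM), substrate Luciferin-PPXE at 25uM, luminescent luciferin detection followed a 60-min RT NADPH reaction; data scaled to 57 uM ketoconazole.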

[13] = target: Tyrosine-protein kinase Yes (Homo sapiens) (UniProt P07947); experiment: qHTS for small molecule inhibitors of Yes1 kinase: Primary Screen (AID 686947); conditions: Yes1 kinase biochemical qHTS inhibition
Tyrosine-protein kinase Yes (Homo sapiens), sequence (P07947 whole entry, looked up): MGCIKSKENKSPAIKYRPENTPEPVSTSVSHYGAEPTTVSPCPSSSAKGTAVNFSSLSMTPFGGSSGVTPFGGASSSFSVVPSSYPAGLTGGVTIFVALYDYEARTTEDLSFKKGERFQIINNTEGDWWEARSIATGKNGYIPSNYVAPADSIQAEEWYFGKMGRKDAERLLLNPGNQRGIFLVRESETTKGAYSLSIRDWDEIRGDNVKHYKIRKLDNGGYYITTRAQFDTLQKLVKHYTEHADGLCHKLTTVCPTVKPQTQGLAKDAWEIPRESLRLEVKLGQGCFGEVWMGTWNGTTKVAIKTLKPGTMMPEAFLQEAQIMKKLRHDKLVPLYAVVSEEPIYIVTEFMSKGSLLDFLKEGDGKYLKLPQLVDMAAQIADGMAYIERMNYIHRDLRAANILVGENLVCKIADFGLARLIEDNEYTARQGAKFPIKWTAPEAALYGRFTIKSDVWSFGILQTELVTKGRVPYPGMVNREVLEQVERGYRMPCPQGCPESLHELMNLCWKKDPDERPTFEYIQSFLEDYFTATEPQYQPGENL
In short: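 In this qHTS format, inhibition is expressed relative to DMSO controls with enzyme (maximum) and without enzyme (minimum). The 60 min room-temperature reaction uses 0.1 mM ATP, with ADP detected by luminescence.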

[14] = qHTS for small molecule inhibitors of Yes1 kinase: Counter Assay (AID 686950);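 also: no kinase present so only ADP-Glo detection of a fixed ADP amount is tested; luminescence from ADP-Glo reporting ADP in a fixed ATP and ADP mixture; series mostly up to about 77 µM; 0% = DMSO wells with ATP plus ADP and -100% = ATP-only wells without ADP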
In short: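 Measuring interference with ADP-Glo, the assay ran 60 min at room temperature on an ATP/ADP mix lacking enzyme. Values were normalized to ATP-plus-ADP (maximum) and ATP-only (minimum) DMSO controls.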

COc1c(-c2ccccc2)oc2c(ccc3occc32)c1=O
Potency [1]: 1 µM (active)
Potency [2]: 3.16 µM (active)
Potency [3]: 10 µM (active)
Potency [4]: 3.98 µM (active)

CCC1CN2CCC1CC2C(Oc1cc2ccccc2c2ccccc12)c1ccnc2ccc(O)cc12 (configuration not stated)
activity change, negative = inhibition [1]: 22% [at 11.4 µM]
activity change, negative = inhibition [2]: -10.8% [at 11.4 µM]
activity change, negative = inhibition [3]: -1.58% [at 11.4 µM]
activity, negative = inhibition [4]: 16.1% [at 11.4 µM]

CC1Cc2c(cnc3c2CN(C)CC3)CO1 (configuration not stated)
activity change, negative = inhibition [1]: 12.6% [at 11.4 µM]
activity change, negative = inhibition [2]: -13.4% [at 11.4 µM]
activity change, negative = inhibition [3]: 10.1% [at 11.4 µM]
activity, negative = inhibition [4]: 9.03% [at 11.4 µM]

CN(C)CCC(=O)[C@@]1(O)CC[C@H]2[C@H]3CC=C4C[C@@H](O)CC[C@]4(C)[C@H]3CC[C@]21C
Potency [1]: 2.51 µM (active)

CCC(C(=O)O)C1OC(C(C)C(O)C(C)C(=O)C(CC)C2OC3(C=CC(O)C4(CCC(C)(C5CCC(O)(CC)C(C)O5)O4)O3)C(C)CC2C)C(C)CC1C (configuration not stated)
Potency [5]: 0.0605 µM (active)

C[C@@]12C=CC(=O)C=C1CC[C@@H]1C2=CC[C@]2(C)[C@@H]1CC[C@H]2C(=O)CN1CCN(c2cc(N3CCCC3)nc(N3CCCC3)n2)CC1
Potency [6]: inactive
Potency [2]: 3.16 µM (active)
outcome [7]: inactive
outcome [8]: inactive

O=C(O)COc1ccccc1/C=C1\C(=O)NC(=O)N(CCC2=CCCCC2)C1=O
outcome [9]: inactive
outcome [10]: inactive
outcome [11]: inactive

c1ccc(-c2cc3c(nc2-c2ccccc2)CCNC3)cc1
activity change, negative = inhibition [1]: -10% [at 11.4 µM]
activity change, positive = activation [12]: -45.7% [at 11.4 µM]
activity change, negative = inhibition [3]: 5.57% [at 11.4 µM]
activity, negative = inhibition [4]: 24.9% [at 11.4 µM]

Cc1ccc2c(c1)=C/C(=C\c1c(O)[nH]c(=O)[nH]c1=O)C(=O)N=2
outcome [9]: inactive
outcome [10]: inactive
outcome [11]: inactive

C[C@@H]1[C@H](O)[C@@H](C)/C=C/C=C/CC/C=C/C=C/C=C/C=C/[C@H](O[C@H]2O[C@@H](C)[C@H](O)[C@@H](N)[C@H]2O)CC2O[C@](O)(C[C@@H](O)[C@H](O)CC[C@@H](O)C[C@@H](O)C[C@@H](O)CC(=O)O[C@H]1C)C[C@H](O)[C@H]2C(=O)O
max response [5]: -9.77%

CNC(=O)Oc1cc(C)c(C=Cc2cncc(C(=O)NC)c2)c(C)c1
Potency [13]: 0.654 µM (active)
outcome [14]: inactive

COC(C(=O)C(O)C(C)O)C1Cc2cc3cc(OC4CC(OC5CC(O)C(O)C(C)O5)C(O)C(C)O4)c(C)c(O)c3c(O)c2C(=O)C1OC1CC(OC2CC(OC3CC(C)(O)C(O)C(C)O3)C(O)C(C)O2)C(O)C(C)O1 (configuration not stated)
Potency [5]: 1.12 µM (active)

From PubChem BioAssay (NCATS)
